Measurements: PubChem BioAssay AID1159580 (chemical genetic matrix, 2015)
In all, about 5,500 compounds went through this assay and about 2,000 (36%) were called active. Inconclusive results (about 18%) are left out. No stated cut-off is given here; in the data, active means normalized growth mostly below about 0.91 (no sharp cut-off); inconclusive means no clear call, values can overlap the other calls; inactive means mostly above about 0.92. The list shows a part of the results.

Test: chemical genetic growth profiling, strain panel (AID 1159580);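 further: tested at 20 µM; growth read once vehicle control cultures reached saturation at 30 °C; 1 = growth at the plate median or of vehicle wells; lower values mean less growth of the strain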
Settings: S. cerevisiae deletion strains, growth OD

Measured: normalized growth

C=CCn1c(=O)c2c(nc(-c3ccc(S(=O)(=O)O)cc3)n2C)n(C)c1=O
inactive: locus YAL013W, strain DEP1, active compounds read low 0.982 | locus YAL040C, strain CLN3, active compounds read low 0.965 | locus YCL061C, strain MRC1 (second series), active compounds read low 0.985 | locus YDR363W, strain ESC2, active compounds read low 1.07 | locus YER002W, strain NOP16, active compounds read low 1.01 | locus YGR078C, strain PAC10, active compounds read low 0.997 | locus YNL153C, strain GIM3, active compounds read low 1.01 | locus YNL175C, strain NOP13, active compounds read low 1 | locus YNL197C, strain WHI3, active compounds read low 0.987 | locus YNL224C, strain SQS1, active compounds read low 0.99 | locus YOR083W, strain WHI5 (second series), active compounds read low 1.03 | locus YPL241C, strain CIN2, active compounds read low 0.979
